According to the emibetuzumab library of Makowski et al. (2022):
The other results are listed elsewhere or left out. How many sequences the whole screen found active is unknown.

B1: VH:VL chains; a variant is named by its letters at X, in order (parent)
chain 1: QVQLVQSGAEVKKPGASVKVSCKASGYTFTDYXMHWVRQAPGQGLEWMGXVNPNXXXTTYNQKFEGRVTMTTDTSTSTAYMELRSLRSDDTAVYYCARXNXLDXWGQGTTVTVSS
chain 2: DIQMTQSPSSLSASVGDRVTITCSVSSSVSSIYLHWYQQKPGKAPKLLIYSTSNLASGVPSRFSGSGSGTDFTLTISSLQPEDFATYYCQVYSGYPLTFGGGTKVEIK

Variants of: B1
Assay: yeast display scFab, FACS + sequencing
Details: with MET
How it was run: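 Two magnetic rounds on Protein A beads coated with HGFR-Fc, followed by FACS, were used to enrich a yeast surface scFab library mutated in the heavy-chain CDRs. FACS gated the top 50% antigen-positive cells after 3 h labelling at room temperature with 1 nM HGFR-Fc and anti-Myc in PBSB plus 1% milk. Binding to the antigen was scored positive when a sequence occurred in both antigen-positive samples from deep sequencing and negative when it occurred only in the input.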

Variant | antigen binding call
YRRESSGV | binds
YRREGSGV | binds
YRRESSGY | binds
DGERDYSD | no binding
VRERGDWV | no binding
DREEGSWV | no binding
YRERGAWV | binds
FRERGSWV | binds
YRERGSWV | binds
VEEEGSWV | no binding
VRERGSWV | binds
VTGEDAGD | no binding
YREEGDVF | no binding
YRGANSVF | binds
YRRGSSVF | binds
YRGGGSVF | binds
YRRGSSLF | binds
VTGGDDSA | no binding
VAGTGSSA | no binding
VGGGADGV | no binding
VEGAASWV | no binding
AAGRAYGA | no binding

Variant | antigen binding call
YRRGGSVF | binds
DETGGSSD | no binding
YRRAADSD | no binding
YRTGAAAD | binds
YRTGASSD | binds
YRTGAASD | binds
YAGGTSSD | no binding
YRGAASSD | binds
SEARSSGY | no binding
VTGEDSSD | no binding
DRGGDVSD | no binding
FRGESSAD | binds
FRGGDSAD | binds
FRGESSWD | binds
DRGGDDAD | no binding
VKGGNVGV | no binding
FRRRGAVA | binds
DRRRGSGA | no binding
SRRRGSAA | binds
FRRRGSAA | binds
FRRRGAAA | binds
VETEGDGF | no binding

Variant | antigen binding call
VETGNSLV | no binding
FRRGGAAA | binds
FKGEGDGV | no binding
FKARGASV | binds
FKARGALV | binds
FKGEGYGV | no binding
FKKKDASV | binds
FKRRSASV | no binding
FKGEGSLV | no binding
FKTKNYVV | no binding
SKTKSDAV | no binding
DKEGGSLD | no binding
YAEESAGD | no binding
DKEGGAAD | no binding
YKEGGAGD | binds
YKEGGSGD | binds
DATGGDAD | no binding
DTKAASGV | no binding
VEAGDDVV | no binding
SRKKGDGS | no binding
YRRGSASS | binds
SRRGSASS | binds

Variant | antigen binding call
YRRGDAGS | binds
SRRGGYVS | no binding
YRRGSAGS | binds
DRAGDAGS | no binding
VEGGTDVV | no binding
VATGSSGA | no binding
YRRGSSGS | binds
YRRGGSGS | binds
YAEKDFGV | no binding
ATAGSAAV | no binding
VRGTGVAV | no binding
VRKGGVAV | no binding
VRGRGVAV | binds
VEGGGYGV | no binding
VEGRGDAV | no binding
VKGRAYGV | no binding
YRAGGVAV | binds
YRGRGVAV | binds
VRGRGYGV | binds
VTTKGDVF | no binding
SEARSYVV | no binding
DTREGDAV | no binding

Variant | antigen binding call
YKAGDAAA | binds
VKAGSAAA | binds
VKAKGAAA | binds
VKAGSDVA | no binding
YKAGDDGA | no binding
YKAKGAAA | binds
VEAGDAAA | no binding
VEGGGAAA | no binding
DAGGGAVA | no binding
VTKETFSF | no binding
YEGGTDGA | no binding
STTRGAVA | no binding
ATTRGAVA | no binding
VKARNDLV | no binding
YRGRDAGF | binds
YRGRDASF | binds
YRGRDDWF | no binding
DAGKGSVD | no binding
STATADWV | no binding
